Measurements reported in PubChem BioAssay.
Activity calls are given as the source filed them.

Key:
[1] = system: Plasmodium falciparum Sir2 (PF13_0152, Sir2A); assay: Plasmodium falciparum Sir2A binding compounds – biochemical, small-molecule microarray, 635 nm fluorescence, primary screen (AID 1098); details: fluorescence 635 nm, higher = more signal;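 further: score merges spot fluorescence intensity with its signal-to-noise ratio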
[2] = probe aDKK1 binding to arrayed compounds – biochemical, biotinylated probe, 635/667 nm fluorescence, primary screen (AID 1099); details: small-molecule microarray, higher = more signal;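 further: score merges 667nm spot fluorescence with signal to noise across triplicate slides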
[3] = probe aCHRDL2 binding to arrayed compounds – biochemical, biotinylated probe, 635/667 nm fluorescence, primary screen (AID 1100); details: small-molecule microarray, higher = more signal
[4] = change in splice reporter luminescence, either direction, cell-based, HEK293, spliceosome inhibition project, primary screen (AID 1101); details: HEK293 splicing luciferase reporter, 24 h, higher = more signal, called active from +8 up or from −8 down;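 further: HEK293 cells carrying a splicing-competent luciferase reporter gene; test concentration not given here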
[5] = molecular target: Fibroblast growth factor 10 (Homo sapiens) (UniProt O15520); assay: compounds binding fibroblast growth factor 10 – biochemical, small-molecule microarray, 635 nm fluorescence, primary screen (AID 1102); details: FGF10 binding, fluorescence 635 nm, higher = more signal
[6] = system: glycogen synthase kinase-3 (GSK3A per assay name; protocol says GSK3B); assay: compounds binding glycogen synthase kinase-3 – biochemical, small-molecule microarray, 635 nm fluorescence, GSK3A, primary screen (AID 1103); details: fluorescence 635 nm, higher = more signal; further: the record names both GSK3A and GSK3B
[7] = molecular target: Epidermal growth factor receptor (Homo sapiens) (UniProt P00533); assay: compounds binding epidermal growth factor receptor – biochemical, small-molecule microarray, 635 nm fluorescence, primary screen (AID 1104); details: EGFR binding, higher = more signal;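 further: score merges 667 nm emission intensity with spot signal to noise over triplicate slides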
[8] = molecular target: Follistatin-related protein 3 (Homo sapiens) (UniProt O95633); assay: compounds binding follistatin-related protein 3 – biochemical, small-molecule microarray, 635 nm fluorescence, primary screen (AID 1105); details: FSTL3 binding, higher = more signal;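 further: score merges emission near 667 nm and signal to noise per printed spot across three slides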
[9] = molecular target: Dickkopf-related protein 1 (Homo sapiens) (UniProt O94907); assay: small molecules binding DKK1 protein – biochemical, small-molecule microarray, 635 nm fluorescence scan, primary screen (AID 1106); details: higher = more signal;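 further: score merges emission near 667 nm with signal to noise over three replicate slides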
[10] = system: Inhibin beta A chain (activin A); assay: small molecules binding activin A – biochemical, small-molecule microarray, 635 nm fluorescence scan, primary screen (AID 1107); details: INHBA, higher = more signal;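 further: mouse activin A protein probed at 4.33 µg/mL on printed slides; score merges bound-protein fluorescence near 667 nm with spot signal-to-noise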
[11] = system: Human papillomavirus type 1a protein E7 (residues 44-93); assay: small molecules binding HPV E7 44-93 – biochemical, small-molecule microarray, residues 44-93, 635 nm fluorescence, primary screen (AID 1108); details: fluorescence 635 nm, higher = more signal;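 further: E7 fragment applied at 1 µg/mL in TBST for 1 h at 4 C; score combines spot fluorescence with its signal to noise ratio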
[12] = hepatitis C replication reporter changes, two-sided – Huh7 cells, luciferase reporter, HCV replication inhibitor project, primary screen (AID 1109); details: Huh7 HCV replicon luciferase reporter, 48 h; higher = more signal;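 further: huh7 hepatoma cells harbouring a luciferase neomycin HCV replicon reporter; luciferase luminescence as measure of HCV replicon replication; test concentration not given here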
[13] = molecular target: Left-right determination factor 2 (Homo sapiens) (UniProt O00292); assay: small molecules binding LEFTY2 protein – biochemical, small-molecule microarray, 635 nm fluorescence scan, primary screen (AID 1110); details: higher = more signal
[14] = molecular target: Calmodulin-1 (Homo sapiens) (UniProt P0DP23); assay: small molecules binding calmodulin-1 with EGTA – biochemical, small-molecule microarray, Cy5-labelled CALM1, profiling panel (AID 1111); details: Cy5-CALM1 binding fluorescence, higher = more signal;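 further: labelled calmodulin applied in Tris saline Tween buffer holding calcium plus EGTA and DTT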
[15] = molecular target: Calmodulin-1 (Homo sapiens) (UniProt P0DP23); assay: small molecules binding Ca-loaded calmodulin-1 – biochemical, small-molecule microarray, Cy5-labelled CALM1, plus calcium, artefact control for SMM control-protein annotation, profiling panel (AID 1112); details: Cy5-CALM1 binding fluorescence, higher = more signal;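 further: score merges spot fluorescence with signal to noise from triplicate slides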
[16] = probe aWnt5a binding to arrayed compounds – biochemical, biotinylated probe, 635/667 nm fluorescence, primary screen (AID 1113); details: small-molecule microarray, higher = more signal;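 further: score merges 667 nm fluorescence intensity with signal-to-noise per printed feature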
[17] = probe aShh binding to arrayed compounds – biochemical, biotinylated probe, 635/667 nm fluorescence, primary screen (AID 1114); details: small-molecule microarray, higher = more signal;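 further: probe is biotin-labelled aShh protein from a stem cell growth factor screen; measures binding of labelled protein to compounds printed on the slide; score merges feature fluorescence at 667 nm with signal-to-noise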
[18] = probe aNog binding to arrayed compounds – biochemical, biotinylated probe, 635/667 nm fluorescence, primary screen (AID 1115); details: small-molecule microarray, higher = more signal;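 further: probe is biotinylated aNog protein used at 0.15 µg/mL for 1 h at 4 C; z-score combines 667 nm fluorescence of each spot with its signal to noise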
[19] = molecular target: Torsin-1A-interacting protein 1 (Homo sapiens) (UniProt Q5JTV8); assay: compound microarray binding of lysate hLAP1 – cell lysate, small-molecule microarray, COS7 lysate, 635/667 nm fluorescence, primary screen (AID 1116); details: 635 nm fluorescence, higher = more signal
[20] = molecular target: Alpha-bungarotoxin (Bungarus multicinctus) (UniProt P60615); assay: compounds binding labelled alpha-BTX control protein – biochemical, small-molecule microarray, Alexa647 label, 635/667 nm fluorescence, artefact control for SMM control protein annotation, profiling panel (AID 1117); details: alpha-BTX-A647 binding fluorescence, higher = more signal
Sequence of Alpha-bungarotoxin (Bungarus multicinctus) (P60615 whole entry, looked up): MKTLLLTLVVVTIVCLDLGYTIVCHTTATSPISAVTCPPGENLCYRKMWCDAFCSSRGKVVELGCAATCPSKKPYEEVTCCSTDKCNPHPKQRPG

Sequence of Follistatin-related protein 3 (Homo sapiens) (O95633 whole entry, looked up): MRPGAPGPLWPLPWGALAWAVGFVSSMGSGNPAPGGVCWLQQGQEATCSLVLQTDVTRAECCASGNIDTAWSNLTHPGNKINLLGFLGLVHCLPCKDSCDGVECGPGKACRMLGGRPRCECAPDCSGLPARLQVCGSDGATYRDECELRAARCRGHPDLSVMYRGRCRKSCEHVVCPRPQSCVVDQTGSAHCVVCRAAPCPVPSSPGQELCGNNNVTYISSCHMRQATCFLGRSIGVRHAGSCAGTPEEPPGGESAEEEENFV
Sequence of Torsin-1A-interacting protein 1 (Homo sapiens) (Q5JTV8 whole entry, looked up): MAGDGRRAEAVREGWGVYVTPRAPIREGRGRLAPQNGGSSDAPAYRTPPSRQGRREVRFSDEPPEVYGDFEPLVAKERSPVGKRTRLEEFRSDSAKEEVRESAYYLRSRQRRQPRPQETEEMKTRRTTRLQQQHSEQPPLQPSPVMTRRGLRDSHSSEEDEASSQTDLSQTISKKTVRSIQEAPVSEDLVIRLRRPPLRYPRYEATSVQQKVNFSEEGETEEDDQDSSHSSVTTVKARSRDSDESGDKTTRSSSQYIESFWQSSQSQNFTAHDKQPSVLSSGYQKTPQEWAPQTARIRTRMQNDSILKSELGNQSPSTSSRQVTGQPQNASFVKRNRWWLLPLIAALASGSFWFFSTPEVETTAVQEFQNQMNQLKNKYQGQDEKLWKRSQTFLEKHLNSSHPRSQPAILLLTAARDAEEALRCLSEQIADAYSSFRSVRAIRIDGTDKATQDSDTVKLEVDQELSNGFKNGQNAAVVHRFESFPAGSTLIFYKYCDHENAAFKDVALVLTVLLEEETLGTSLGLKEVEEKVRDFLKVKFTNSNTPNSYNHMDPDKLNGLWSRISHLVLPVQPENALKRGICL
Sequence of Epidermal growth factor receptor (Homo sapiens) (P00533 whole entry, looked up): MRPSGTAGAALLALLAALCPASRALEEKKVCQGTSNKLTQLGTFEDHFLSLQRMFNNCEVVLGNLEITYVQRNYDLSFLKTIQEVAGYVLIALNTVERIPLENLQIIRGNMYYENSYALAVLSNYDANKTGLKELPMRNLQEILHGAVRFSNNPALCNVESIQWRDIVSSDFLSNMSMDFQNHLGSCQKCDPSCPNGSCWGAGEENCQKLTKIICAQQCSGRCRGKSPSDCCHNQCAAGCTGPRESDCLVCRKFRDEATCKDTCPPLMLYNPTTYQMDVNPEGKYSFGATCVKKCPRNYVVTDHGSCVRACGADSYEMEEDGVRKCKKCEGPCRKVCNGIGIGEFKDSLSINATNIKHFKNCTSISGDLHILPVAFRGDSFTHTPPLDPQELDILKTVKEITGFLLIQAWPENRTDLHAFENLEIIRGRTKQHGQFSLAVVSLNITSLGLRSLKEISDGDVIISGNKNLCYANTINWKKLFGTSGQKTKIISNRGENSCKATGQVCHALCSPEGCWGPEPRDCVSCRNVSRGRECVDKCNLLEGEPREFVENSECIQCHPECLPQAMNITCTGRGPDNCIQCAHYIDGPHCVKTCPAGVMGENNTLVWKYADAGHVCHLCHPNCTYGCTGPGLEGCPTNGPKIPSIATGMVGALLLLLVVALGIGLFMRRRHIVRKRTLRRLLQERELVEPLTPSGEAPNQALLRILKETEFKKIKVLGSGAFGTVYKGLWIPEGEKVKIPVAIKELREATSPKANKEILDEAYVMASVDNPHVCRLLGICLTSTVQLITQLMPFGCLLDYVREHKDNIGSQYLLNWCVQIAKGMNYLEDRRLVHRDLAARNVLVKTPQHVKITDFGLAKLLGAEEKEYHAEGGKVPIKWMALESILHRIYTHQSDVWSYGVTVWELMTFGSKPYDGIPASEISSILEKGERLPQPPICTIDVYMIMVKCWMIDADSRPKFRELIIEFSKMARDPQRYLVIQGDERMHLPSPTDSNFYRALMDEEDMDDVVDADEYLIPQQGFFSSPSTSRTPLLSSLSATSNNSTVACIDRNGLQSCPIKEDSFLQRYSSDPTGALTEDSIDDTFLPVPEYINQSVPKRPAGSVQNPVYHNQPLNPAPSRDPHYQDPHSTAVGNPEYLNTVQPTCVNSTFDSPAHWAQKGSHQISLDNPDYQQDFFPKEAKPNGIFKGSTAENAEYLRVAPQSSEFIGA
Sequence of Dickkopf-related protein 1 (Homo sapiens) (O94907 whole entry, looked up): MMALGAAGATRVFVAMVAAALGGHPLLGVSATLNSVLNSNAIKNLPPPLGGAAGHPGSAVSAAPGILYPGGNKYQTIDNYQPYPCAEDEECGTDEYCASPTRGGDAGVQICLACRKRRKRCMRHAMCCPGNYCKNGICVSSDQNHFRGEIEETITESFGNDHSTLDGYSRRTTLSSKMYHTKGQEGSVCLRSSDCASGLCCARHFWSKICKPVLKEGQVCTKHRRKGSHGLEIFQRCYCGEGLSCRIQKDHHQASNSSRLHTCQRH
Sequence of Fibroblast growth factor 10 (Homo sapiens) (O15520 whole entry, looked up): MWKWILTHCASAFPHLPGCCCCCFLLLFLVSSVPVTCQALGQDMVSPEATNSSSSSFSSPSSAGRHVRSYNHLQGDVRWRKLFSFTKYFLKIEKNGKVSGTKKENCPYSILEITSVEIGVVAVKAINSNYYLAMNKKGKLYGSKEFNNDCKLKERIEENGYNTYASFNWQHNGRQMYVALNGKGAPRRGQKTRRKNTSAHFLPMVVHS
Sequence of Left-right determination factor 2 (Homo sapiens) (O00292 whole entry, looked up): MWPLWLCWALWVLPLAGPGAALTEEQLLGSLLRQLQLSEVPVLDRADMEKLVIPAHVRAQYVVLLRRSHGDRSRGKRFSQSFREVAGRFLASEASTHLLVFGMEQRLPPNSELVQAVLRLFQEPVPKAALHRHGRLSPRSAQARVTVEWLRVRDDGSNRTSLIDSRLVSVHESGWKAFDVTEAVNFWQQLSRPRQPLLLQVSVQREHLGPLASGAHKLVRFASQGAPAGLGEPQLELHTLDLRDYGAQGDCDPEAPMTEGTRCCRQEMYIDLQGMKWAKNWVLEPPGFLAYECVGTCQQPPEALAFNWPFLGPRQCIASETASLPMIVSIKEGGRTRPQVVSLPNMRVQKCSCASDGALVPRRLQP

Row | Structure (SMILES) | composite z-score [1] | composite z-score [2] | composite z-score [3] | z-score [4] | composite z-score [5] | composite z-score [6] | composite z-score [7] | composite z-score [8] | composite z-score [9] | composite z-score [10] | composite z-score [11] | z-score [12] | composite z-score [13] | composite z-score [14] | composite z-score [15] | composite z-score [16] | composite z-score [17] | composite z-score [18] | composite z-score [19] | composite z-score [20]
1 | COc1ccc([Si](C)(C)[C@@H]2[C@@H](CC(=O)N3Cc4ccccc4C[C@H]3CO)O[C@]3(C(=O)N(Cc4cccc(N5C(=O)c6cccc7cccc5c67)c4)c4ccccc43)[C@H]2C)cc1 | 1.25 | -0.199 | 0.208 | 0.93 (inactive) | 0.579 | 0.313 | 0.982 | 1.43 | 1.43 | 0.636 | 1.21 | -3.68 | 0.98 | 0.937 | 1.46 | -0.0685 | -0.17 | -0.237 | 0.83 | 0.886
2 | COc1ccc(NC(=O)O[C@H]2[C@H](OC(=O)Nc3ccccc3)[C@@H](OC(=O)Nc3ccccc3)[C@@H](OC)O[C@@H]2CO)cc1 | 1.55 | 0.25 | 0.39 | -1.67 (inactive) | 1.5 | 1.31 | 0.0729 | 0.83 | 0.396 | 0.385 | 1.28 | -3.04 | 0.298 | 1.41 | -0.298 | 0.107 | -0.0813 | 0.564 | 1.25 | 0.577
3 | [N-]=[N+]=NCc1ccccc1C[C@@]1(C(=O)N2CCCCC2)N=C(c2ccc(OCCCO)cc2)O[C@@H]1c1ccccc1 | 0.884 | 0.542 | 0.751 | -0.422 (inactive) | 0.384 | 0.0635 | -0.451 | -0.281 | -0.849 | 1.05 | 0.785 | -3.35 | -1.01 | 1.28 | 0.958 | 0.0141 | -0.325 | 0.46 | 2.15 | 1
4 | CCCC[C@@H]1C[C@H]1[C@@H](NC(=O)c1cccs1)c1ccc(C(F)(F)F)cc1 | 0.0819 | 0.0202 | 0.549 | 0.101 (inactive) | -0.609 | -0.776 | -0.507 | -0.152 | -0.0222 | 1.09 | -0.47 | -0.152 | -0.45 | -0.501 | -1.05 | -0.0334 | 0.214 | 0.277 | -0.515 | 0.237
5 | COC(=O)[C@@]1(Cc2ccccc2)[C@@H]2C(=CC(=O)[C@H]2CC(=O)C(=O)N(C)C)CN1C(=O)c1ccccc1 | 0.971 | 1.08 | 1.17 | 2.93 (inactive) | 0.473 | 0.982 | 0.159 | 0.471 | -0.465 | 1.25 | 0.883 | -2.36 | 0.25 | 1.31 | 0.477 | 0.188 | 0.21 | 1.46 | 0.275 | 0.409
6 | C=CCC(OC(C)=O)[C@@H]1[C@@H](N(Cc2cc3ccccc3o2)C(=O)c2ccc(C)cc2)c2cc(OCCCO)ccc2N1C(=O)Cc1ccc(OC)cc1 (stereo not given in full) | -0.0682 | -0.199 | 0.33 | -0.669 (inactive) | 0.289 | 0.121 | -0.147 | 0.087 | 0.0807 | 1.01 | -0.098 | -0.169 | -0.0667 | -0.254 | -0.583 | 0.0317 | 0.136 | -0.318 | -0.0471 | 0.203
7 | CCOC(=O)c1ccc(NC(=O)O[C@H]2[C@H](OC(=O)Nc3ccc4c(c3)OCO4)[C@H](OC(=O)Nc3ccc4c(c3)OCO4)[C@@H](OC)O[C@@H]2CO)cc1 | 1.56 | 0.901 | 0.944 | 0.646 (inactive) | 1.33 | 1.33 | 0.517 | 1.39 | 1 | 0.673 | 1.03 | 0.295 | 0.803 | 1.41 | -0.179 | 0.0771 | 0.369 | 0.252 | 0.645 | 1.22
8 | O=C(NCCCCCNC(=O)/C(Cc1ccccc1)=N/O)OCc1ccccc1 | -0.263 | -0.314 | -0.603 | -1.54 (inactive) | 0.0434 | -0.201 | 0.445 | 0.206 | 0.229 | -0.182 | -0.0938 | -1.24 | 0.629 | -0.503 | -0.592 | -0.0445 | -0.426 | -0.633 | 0.154 | 0.269
9 | COC(=O)[C@@]1(Cc2ccc(OC)cc2)[C@@H]2C(=CC(=O)[C@H]2CC(=O)C(=O)N(C)C)CN1C(=O)c1ccccc1 | 0.86 | 1.22 | 1.09 | -2.59 (inactive) | 0.945 | 1.07 | -0.208 | 1.03 | -0.568 | 0.928 | 1.42 | -2.8 | -0.195 | 2.21 | 0.775 | 0.268 | 0.1 | 2.25 | 0.755 | 0.923
10 | O=C1N(Cc2ccccc2)c2ccccc2[C@@H]2OC(c3ccc(OCCCO)cc3)=N[C@]12Cc1ccccc1 | 0.959 | 0.659 | 1 | -0.0483 (inactive) | 0.504 | 0.852 | 0.224 | 0.61 | 0.0877 | 1.13 | 1.45 | -2.69 | 0.0601 | 1.05 | -0.338 | 0.0037 | 0.138 | 0.0705 | 0.685 | 0.807
11 | O=C1O[C@H](c2ccccc2)[C@H](c2ccccc2)N2[C@H]1[C@@H](C(=O)N1CCN(c3ncccn3)CC1)[C@]1(C(=O)Nc3ccc(C#CC4(O)CCCCCC4)cc31)[C@H]2c1ccc(OCCO)cc1 | 1.82 | 0.695 | 0.731 | -0.604 (inactive) | 1.45 | 1.33 | 1.38 | 1.21 | 1.42 | 0.86 | 1.44 | -1.58 | 1.51 | 2.26 | 1.24 | 0.793 | 0.543 | 2.34 | 3.93 | 2.81
